Anthrax LF inh2 – Bacillus anthracis LF protease inhibitors, primary screen, biochemical, multiplex microsphere, MLPCN library; inhibition, % at 10 µM; hit rate 0.12% among 360,000; multiplex microsphere protease cleavage assay; Lethal factor (Bacillus anthracis), P15917
BoNT F protease – BoNT/F light chain protease inhibitors, primary screen, biochemical, flow cytometry, MLPCN library; Botulinum neurotoxin type F light chain protease (Clostridium botulinum); Multiplex microsphere protease cleavage assay; inhibition, % at 10 µM; hit rate 0.22% among 360,000; in the data active = inhibition above about 35%, passing the limit was not always enough; inconclusive = no clear call, values can overlap the other calls
BoNT A protease – BoNT/A light chain protease inhibitors, primary screen, biochemical, flow cytometry, MLPCN library. multiplex microsphere protease substrate cleavage. inhibition, % at 10 µM. hit rate 0.17% among 360,000. AID 588499, 2011
MazF activator – activators of E. coli MazEF toxin-antitoxin RNase, primary screen, biochemical, fluorescence, uHTS. Endoribonuclease toxin MazF (Escherichia coli (strain K12)), P0AE70. hit rate 0.32% among 350,000. activation, % at 20 µM. AID 504720, 2011. FAM/BHQ RNA-DNA oligo cleavage fluorescence, 5 h; in the data active = activation above about 50%
Target sequence (P0AE70 whole entry, looked up): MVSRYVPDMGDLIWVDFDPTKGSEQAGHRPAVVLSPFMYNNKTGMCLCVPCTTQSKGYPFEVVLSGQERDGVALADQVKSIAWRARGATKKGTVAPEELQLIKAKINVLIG
Autofluor counter – flagged as autofluorescent in microsphere protease counterscreen. hit rate 3.1% among 360,000. compound autofluorescence counterscreen, microsphere flow cytometry; active compounds read high. fluorescence intensity (test concentration not listed); in the data active = fluorescence intensity above about 16000; inconclusive = no clear call, values can overlap the other calls
Numbers stand for hits; n = inactive; u = inconclusive; x = no result given; + = active, no number. Hits are enriched below; roughly 3.6% of the tested compounds scored in any of these assays. Rule as the data show it, unless noted: active = inhibition above about 30%; inconclusive = no clear call, values can overlap the other calls; inactive = below that.

SMILES	Anthrax LF inh2	BoNT F protease	BoNT A protease	MazF activator	Autofluor counter
N#Cc1ccc(OCC(=O)N(C2CCCCC2)C2CCS(=O)(=O)C2)cc1 (configuration not stated)	n	n	n	n	n
Cc1cnn(CCC(=O)NNC(=S)Nc2ccccc2)c1	n	n	n	n	22734
Cc1ccc2oc(C(=O)N(C)CCC(O)c3ccccc3)c(C)c2c1 (configuration not stated)	n	n	n	n	n
Oc1ccc2ccccc2c1/C=N/n1cnnc1	n	n	n	n	22040
COc1ccc(CN2C(=O)c3cccnc3C2Nc2cc(Cl)ccc2OC)cc1 (configuration not stated)	n	n	n	n	21495
O=C(NNc1nc(-c2ccccc2)cs1)c1ccccc1	n	n	n	n	22139
O=C(O)CCCCCN1C(=O)/C(=C\c2ccc(-c3ccc(Cl)cc3)o2)SC1=S	n	n	42.7	n	n
CSc1ccc(/C=N/NC(=O)CN2CCN(Cc3ccccc3)CC2)cc1	n	n	n	n	n
CCCCc1nc2ccccc2c(=O)n1-c1ccc(Cl)cc1[N+](=O)[O-]	n	n	u	n	22486
Oc1ccccc1/C=N/Nc1nccnc1Cl	n	n	n	n	n
COC(=O)C1CCN(C(=O)/C=C/c2ccc3c(c2)OCO3)CC1	n	u	n	n	n
CCCCC1(C)OC(=O)C(=Cc2c[nH]c3ccccc23)C(=O)O1 (configuration not stated)	n	n	n	235.0	n
CC1CCCCN1C(=O)C1COc2ccccc2O1 (configuration not stated)	n	n	n	n	n
O=C(C1CCN(S(=O)(=O)N2CCOCC2)CC1)N1CCC2(CC1)OCCO2	n	n	n	n	22049
COc1ccc(NC(=O)c2ccccc2Oc2ccccc2)c(OC)c1	n	n	n	n	n
N#C/C(=C\c1ccccc1[N+](=O)[O-])C(=O)NC1CCCCC1	n	n	n	423	n
O=C(NCc1ccc2c(c1)OCO2)Nc1ccc(F)cc1	n	n	n	n	n
Cc1ccc(OC(=O)c2ccncc2)c(C)c1	n	47	n	n	n
CC(=O)Nc1cc(N=Cc2ccc(O)cc2O)c(Cl)cc1Cl	n	n	n	130	n
Cc1ccc(-c2ccc(CCC(=O)O)n2CC2CCCO2)cc1 (configuration not stated)	n	n	u	n	22736
CC(C)NC(=O)COc1ncnc2sccc12	n	n	n	n	18786
CC(=O)N1N=C2c3ccccc3CCC2C1c1ccc(F)cc1 (configuration not stated)	n	n	n	n	n
O=C(Nc1nnc(-c2ccncc2)s1)C1CCCO1 (configuration not stated)	n	n	n	n	16579
COc1cccc(-n2nnc3c(=O)n(CC(=O)NC4CCCC4)cnc32)c1	n	n	n	n	20217
O=C(CCS(=O)(=O)c1ccc(Br)cc1)N1CCN(c2ccc(F)cc2)CC1	n	n	n	n	n
SMILES	Anthrax LF inh2	BoNT F protease	BoNT A protease	MazF activator	Autofluor counter
N#Cc1cc2c(nc1SCC(=O)Nc1ccc(Cl)cc1)C1CCN2CC1	n	n	n	n	n
CCOc1cccc(-c2cc(C(=O)N3N=C(C)CC3(O)C(F)F)c3ccccc3n2)c1 (configuration not stated)	n	n	n	n	n
CCC(C)[C@H]1CNC(=O)C(=O)N1CCc1cccc2ccccc12 (some centres not stated)	n	n	n	x	n
CC(C)=C[C@H]1C[C@H](C)[C@H]2CC[C@H](C)c3c(O[C@@H]4O[C@@H](C)[C@@H](O)[C@@H](O)[C@@H]4O)c(O)c(C)c1c32	n	n	n	x	n
COc1ccc(CN(CCN(C)C)Cc2ccccc2)c(OC)c1	n	n	n	n	20994
CCC(=NCCc1c[nH]c2ccccc12)c1c(O)n(C)c(=O)n(C)c1=O	n	n	n	n	22284
CCOP(=O)(c1ccc(N(C)C)cc1)C(O)c1ccccc1OC (configuration not stated)	n	n	u	n	18542
CCCNC(=O)C[C@H]1C[C@H]2c3cc(NC(=O)Nc4ccc(F)cc4)ccc3O[C@H]2[C@@H](CO)O1	n	n	n	n	n
COc1ccccc1N=c1oc2c(OC)cccc2cc1C(=O)NCc1ccco1	n	n	n	68.8	20264
CSCCC(NC(=O)C1CC1)c1nc2ccccc2[nH]1 (configuration not stated)	n	n	n	n	20590
COc1cc2cc(C(c3nnnn3C3CCCCC3)N(C)C3CCCCC3)c(=O)[nH]c2cc1OC (configuration not stated)	n	n	n	n	22356
CC1C/C(=C/c2cccn2C)C(=O)/C(=C/c2cccn2C)C1 (configuration not stated)	n	n	n	+	n
CCCS(=O)(=O)NC(=O)C1(C)CCN(C(=O)c2cc(F)cc(F)c2)C1 (configuration not stated)	n	n	n	x	n
Cc1ccc(S(=O)(=O)N2CCN(C(=O)c3ccccc3)C2C(C)C)cc1 (configuration not stated)	n	n	n	n	n
CCOC(=O)CSc1nc2c(sc(=S)n2-c2ccccc2OC)c(=O)n1-c1ccccc1OC	n	n	n	n	n
Cc1ccc(C)n1-c1nnc(N2CCC(C(=O)NCCCN3CCN(C)CC3)CC2)s1	n	n	n	n	n
CCN(CC)S(=O)(=O)c1ccc(S(=O)(=O)N(CC(=O)Nc2ccccc2)CC2CCCO2)cc1 (configuration not stated)	n	n	n	n	17027
Cc1ccc(-c2ccccc2NC(=O)CCl)o1	n	n	n	n	n
Cc1nn(C)c(Oc2cccc(C(F)(F)F)c2)c1C=O	n	n	n	n	n
COC(=O)CNc1nc(Cl)nc(NC2CCCCC2)n1	n	u	n	n	n
C=CCn1c(SCC(=O)c2ccc(Br)cc2)nnc1C(CC(C)C)NC(=O)c1cccs1 (configuration not stated)	n	n	u	n	22563
O=C(O)c1cccc(-n2cccc2C=C2C(=O)c3ccccc3C2=O)c1	n	n	n	n	n
OCCNc1ncnc2c1ncn2[C@H]1CN(Cc2ccncc2)C[C@@H](CO)O1	n	n	n	x	n
Cc1ccc(S(=O)(=O)n2cnc3ccccc32)cc1	n	n	n	n	16399
C=CCN1C(=O)[C@]2(c3ccccc31)C1CCCC=C1C(C#N)=C(N)C2(C#N)C#N (some centres not stated)	n	n	u	n	20366
SMILES	Anthrax LF inh2	BoNT F protease	BoNT A protease	MazF activator	Autofluor counter
CCCCn1c(N)c(N(CC(C)C)C(=O)CN2C(=O)NC3(CCC(C(C)(C)CC)CC3)C2=O)c(=O)[nH]c1=O (configuration not stated)	n	n	n	n	n
FC(F)(F)c1cc(-c2ccco2)nc(-n2nnc3ccccc32)n1	n	n	n	n	n
Cc1ccc(NC(=O)CNC(=O)c2ccco2)cc1Cl	n	n	n	n	n
COc1ccc(N(CC(O)CN2C(=O)NC(C)(C)C2=O)S(=O)(=O)c2ccc(C)cc2)cc1 (configuration not stated)	n	n	n	n	23111
Cc1ccc(Sc2nc(-c3ccccc3)nnc2C(F)(F)F)cc1	n	n	n	n	n
COc1ccc(-c2c(C)oc3ccc(C)cc23)cc1	n	n	n	n	23892
O=C(Nc1ccc2c(c1)CCC2)c1cnccn1	n	n	n	n	20322
C[C@@H]1CN([C@H](C)CO)C(=O)CCCn2nncc2CO[C@@H]1CN(C)C(=O)c1ccncc1	n	n	n	n	n
O=S(=O)(Nc1ccccc1)C1CCCCC1	n	n	n	n	n

Assay outcomes as filed in PubChem.
